Autofluor 339: intrinsic fluorescence of library compounds, ex339/em460 – biochemical, MLSMR library, data from DPM-DC assay, artefact control, profiling panel. compound autofluorescence, ex339/em460 nm, NADH buffer; stronger effect = higher value; 1 = no-compound wells, NADH background. fluorescence fold increase at 10 µM. actives 5.5% (n = 65,000). AID 709;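 active = at 10 µM, mean starting fluorescence two-fold or more over control wells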;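 note: signal is the first read of a kinetic run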
MK inhibit: inhibitors of Streptococcus pneumoniae mevalonate kinase; inhibition, % at 10 µM; actives 0.48% (n = 65,000); AID 555; purified MK, PK/LDH-coupled NADH absorbance 340 nm;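 active = ranked among the strongest by inhibition in the single 10 µM screen, a fixed top-ranked set picked for dose follow-up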
NADH coupling: inhibition of NAD/NADH coupling enzymes, library profiling | IC50, µM (titrated, usually from 10 µM) | coupled PK/LDH NADH assays, four targets | AID 774 | actives 0.02% (n = 65,000);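 active = single-dose screening hits from any of four coupled enzyme assays that gave an IC50 when retested across doses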;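 note: the DPM-DC format reads NADH fluorescence rather than 340 nm absorbance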
PMK inhibit: inhibitors of Streptococcus pneumoniae phosphomevalonate kinase. actives 0.49% (n = 65,000). inhibition, % at 10 µM. AID 539. purified PMK, PK/LDH-coupled NADH absorbance 340 nm;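 active = top-ranked compounds by inhibition in the single 10 µM screen, taking a fixed number of the strongest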
Spn DPM-DC inh: blocks S. pneumoniae diphosphomevalonate decarboxylase | AID 556 | actives 0.49% (n = 65,000) | purified DPM-DC, PK/LDH coupled NADH fluorescence | calls only at 10 µM;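 active = the 320 compounds with the highest percent inhibition in the single-dose primary screen, excluding strongly autofluorescent ones, cut at about 32% in these data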;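 note: kinetic rate of NADH fluorescence loss reporting ADP formed by the decarboxylase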
Abs 340nm: compounds absorbing at 340 nm; compound absorbance at 340 nm, fold over control; fold change at 10 µM; 65,000 tested, under 10 active;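 active = at 10 µM dose, initial 340 nm absorbance at least 2 fold that of control wells; inactive = change under 2 fold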;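 note: initial absorbance extrapolated from kinetic A340 decline of NADH oxidation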
Each line names hits and unclear results; the compound was inactive in the other large screens. An excerpt weighted towards active compounds, which were near 6.5% of everything screened.

CC1(C)CC(NC(=O)c2coc(=O)c(Br)c2)CC(C)(C)N1	Autofluor 339 2.1
O=C(NC1=NCCS1)c1nc(-c2ccccc2)n(-c2ccccc2)n1	none
COC(=O)c1cc(NCc2cccs2)ccc1N1CCOCC1	none
Cc1ccc2[nH]c(C(=O)O)c(NC(=O)CN3CCN(c4cccc(C)c4C)CC3)c2c1	none
O=C(Nc1ccc(F)cc1F)c1cc2ncc(Br)cn2n1	none
COC(=O)c1c(NC(=O)c2nn(C)cc2Cl)sc2c1CCCC2	Autofluor 339 2.36 (not shown: Spn DPM-DC inh)
COC(=O)C1=CN(C2CC2)C=C(C(=O)OC)C1c1ccc(C(=O)OC)cc1	Autofluor 339 2.1 (not shown: Spn DPM-DC inh)
COc1ccc(OC)c2c1CC(C)(C)NC2=O	Autofluor 339 2.1 (not shown: Spn DPM-DC inh)
Cc1cc(N2CCOCC2)c2c(N)c(Br)cc(C)c2n1	Spn DPM-DC inh active
O=C(c1ccc2ccccc2c1)N1CCN(c2ccc(O)cc2)CC1	PMK inhibit 26
COc1nc(C)ccc1-c1noc(-c2ccco2)n1	none
O=C(CSCc1cccc(F)c1)N1CCN(c2ccccc2)CC1	PMK inhibit 25.0
C=CCNS(=O)(=O)c1nc(C)c(Cl)c(C)c1C#N	none
NC(=O)c1ccsc1NC(=O)c1nc(-c2ccccc2)n(-c2ccccc2)n1	Spn DPM-DC inh active
Cc1ccc2cc(CN(CCN3CCCC3)C(=O)Nc3ccccc3)c(=O)[nH]c2c1C	none
O=C(Nc1cccc(-c2cn3cccnc3n2)c1)c1ccc2c(c1)OCO2	Autofluor 339 5.3 (not shown: Spn DPM-DC inh)
COc1ccc(CN2CCN(C(=O)CN3C(=O)C4C5C=CC(C5)C4C3=O)CC2)c(OC)c1OC (stereo not given)	none
CC(C)(C)C(=O)N=C1SC2CS(=O)(=O)CC2N1c1ccc2c(c1)OCO2 (stereo not given)	none
FC(F)(F)c1cc(-c2ccco2)nc(-n2cnc3ccccc32)n1	Autofluor 339 2.7
CC1(C)Cc2ccccc2-c2nnc(SCC(=O)N3CCN(c4ccccc4)CC3)n21	none
CCCCS(=O)CC(COCc1ccccc1)OC(=O)CSc1nc(C)cc(C)n1 (stereo not given)	none
O=C(Oc1ccc2c3c(c(=O)oc2c1)CCCC3)c1ccco1	Autofluor 339 2.2 (not shown: Spn DPM-DC inh)
O=C(c1ccco1)N1CCN(S(=O)(=O)c2ccc(F)cc2)CC1	none
O=C(CNS(=O)(=O)c1cccc2nsnc12)NCc1ccc(Cl)cc1	none
CCOc1ccc2nc(NC(NC(=O)CC)(C(=O)OC)C(F)(F)F)sc2c1 (stereo not given)	none
O=C(CCC(=O)c1ccc(F)cc1)OC1CCOC1=O (stereo not given)	none
COc1cccc(C2CC(c3ccccc3OC)n3nc(N)nc3N2)c1 (stereo not given)	none
CCOc1cc(-c2nc3ccccn3c2NCC2CCCO2)ccc1O (stereo not given)	Autofluor 339 3.02 (not shown: Spn DPM-DC inh)
Cc1cc(=O)[nH]c(SCc2nc3ncccn3c2Br)n1	Autofluor 339 2.5 (not shown: Spn DPM-DC inh)
Cc1cc(NC(=O)c2cc(C3CC3)on2)no1	MK inhibit 57
CCCc1nc2oc(C(=O)OCC)c(N)c2c2c1COC(C)(C)C2	Autofluor 339 3.9 (not shown: Spn DPM-DC inh)
CCCn1nc(NC(=O)c2cccs2)c2cc3cc(OC)ccc3nc21	Autofluor 339 2 (not shown: Spn DPM-DC inh)
Cc1cc(=O)oc2c(C)c(OCC(=O)N(C)C)ccc12	Autofluor 339 3.4 (not shown: Spn DPM-DC inh)
O=c1nc2n(c3sc4c(c13)CCC4)Cc1ccccc1-2	Autofluor 339 2.2 (not shown: Spn DPM-DC inh)
CCc1cc2c3c(c(=O)oc2cc1O)CCCC3	Autofluor 339 2.2 (not shown: Spn DPM-DC inh)
Cc1cccc2cc(CN(CCN3CCOCC3)C(=O)Nc3ccccc3F)c(=O)[nH]c12	none
Cc1ccc2[nH]c(=O)c(CN(CCN3CCOCC3)C(=O)Nc3ccccc3F)cc2c1	MK inhibit active
COc1ccc2c(c1)cc1n2CCN2CCCN=C12	Autofluor 339 2.1
CC(C)OCCCNc1ncnc2c1[nH]c1ccccc12	Autofluor 339 2.6
O=C(CSCc1ccccc1)N1CCN(c2ccc(F)cc2)CC1	none
O=C(c1cc2c(=O)oc3ccccc3c2s1)N1CCOCC1	none

From PubChem BioAssay
